Pf growth 48h – inhibits P. falciparum growth in the first generation, 48 h; AID 504832; hit rate 5.9% among 310,000; Potency, µM (top dose mostly 28.7 µM), for the others: at the top dose activity change, negative = inhibition, hits mostly inhibitors; P. falciparum luciferase growth in erythrocytes, 48 h; note: % is set by controls: 0 for no effect and ±100 for the full control effect
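A one-generation exposure of luciferase-tagged malaria parasites in RPMI 1640/Albumax erythrocyte culture, 37 C and 5% CO2. Inhibition is inferred from decreased luminescence after adding detection reagent.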
Pf growth 96h – P. falciparum growth inhibition at 96 hour, primary screen for plastid delayed-death inhibitors | Potency, µM (series often up to 28.7 µM), for inactives: top-dose activity change, negative = inhibition, hits mostly inhibitors | P. falciparum luciferase reporter growth, 96 h | hit rate 6.9% among 320,000; note: % is set by controls: 0 for no effect and ±100 for the full control effect
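Readout is luminescence from an integrated firefly luciferase in P. falciparum. Red cells, 2% hematocrit and 0.05% parasitemia final, were cultured with compound through two parasite generations (96 hours) at 37 C, 5% CO2.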
RE007 growth inh – less growth of the S. pombe RE007 Vpr strain. S. pombe RE007 Vpr strain, BacTiter-Glo ATP luminescence, 24 h. hit rate 0.21% among 360,000. Potency, µM (titrated, usually from 92.2 µM), without a hit: at the highest dose activity change, negative = less growth, actives largely listed as inhibitors. AID 651644; active = well fitted falling curve with a large enough effect; inconclusive = small, poorly fitted or top-dose-only effect; inactive = no such curve, though single readings can be large or run the other way; note: % is set by controls: 0 for no effect and ±100 for the full control effect; nearly all actives have a fitted effect of over 50% in size
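Fission yeast RE007 carrying one integrated HIV-1 vpr copy, seeded at OD 0.01 in PMG+AL medium with 23 nL pinned compound. Grown 24 h at 30 degrees; viability read by BacTiter-Glo luminescence after 5 min.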
SARS PLP yeast – blocks SARS-CoV papain-like protease in a yeast assay | Potency, µM (highest dose often 32.9 µM), for the others: at the top dose activity, positive = growth rescue, actives largely listed as activators | AID 485353 | hit rate 0.19% among 330,000 | S. cerevisiae expressing SARS-CoV PLpro, growth rescue; calls by dose curve; note: 0% is about no effect; nearly all actives have a fitted effect of over 55% in size
NS1 inh – blocks influenza NS1 protein function; Potency, µM (titrated, usually from 46.1 µM), for the others: top-dose activity, positive = more growth; hit rate 0.4% among 270,000; AID 2326; calls by dose curve; note: actives are rising curves; nearly all actives have a fitted effect of over 50% in size
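A cell-based growth assay was used: compounds that relieve NS1-induced slow growth of budding yeast raise OD600. Assay medium was yeast nitrogen base with ammonium sulphate and -URA supplement, pH 6.0, with 2% galactose.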
Active calls of the source: *; u = inconclusive; x = not tested or not shown; [ ] = remark or other dose. Only some compounds are listed: those with a hit (about 9.5% of all), similar ones and a draw of the others. Unless noted, calls come from the whole dose curve; as a rule, active = well fitted inhibition curve with a large enough effect; inconclusive = small, poorly fitted or top-dose-only effect, or another doubt; inactive = no such curve, though single readings can be large or run the other way. Potency is the fitted concentration of half-maximal effect.

SMILES | Pf growth 48h | Pf growth 96h | RE007 growth inh | SARS PLP yeast | NS1 inh
CCCCOc1ccc(C)cc1CN(CCO)CCO | x | 3% | -23% | 5% | 1%
CC(=O)N(C(C)=O)n1c(C)nc2sc3c(c2c1=O)CCCC3 | -2% | -23% | 25% | -1% | 7%
CC(C)c1ccc(N2C(=O)CC(NNC(=O)c3cccnc3)C2=O)cc1 (stereo unspecified) | 46% | 74% | 1% | -1% | 5%
CCC[C@H](Sc1nc(N)nc2nc[nH]c12)C(=O)O | x | x | x | x | -3%
CCOC(=O)CSC1=Nc2ccccc2C2=NC(CC(=O)NCc3ccc(OC)cc3)C(=O)N12 (stereo unspecified) | 6.6µM* | x | 3% | 7% | 12%
CC1CC(C)CN(C(=O)/C=C/c2ccc(S(=O)(=O)N3CCOCC3)cc2)C1 (stereo unspecified) | 9.3µM* | 5.2µM* | 4% | 2% | x
CSc1ccccc1C(=O)NCC(c1ccco1)N1CCCCC1 (stereo unspecified) | -12% | u | -25% | -1% | x
[O-]C(=C(C(=S)Nc1cccc2ccccc12)[n+]1ccccc1)c1ccc2c(c1)OCCO2 | x | x | -20% | x | x
CCOc1ccccc1CNC(=O)CCCn1ccc2cc(S(=O)(=O)N3CCCC3)ccc21 | u | u | -17% | 0% | 5%
Cc1cc(C(=O)N(NC(=O)C(C)C)c2ccccc2)cs1 | -12% | 8.3µM* | -2% | 3% | x
COc1ccccc1N(Cc1ccccc1)S(=O)(=O)c1cccc(C(=O)Nc2ccccn2)c1 | 10µM* | 9.3µM* | -4% | -10% | -35%
CCC(=O)Nc1cc(-c2nn(C)c(=O)c3ccccc23)ccc1OC | 0% | u | 0% | 1% | -8%
COC(=O)c1ccccc1S(=O)(=O)N(Cc1cc2cc3c(cc2[nH]c1=O)OCO3)C1CCCCC1 | 8.3µM* | 11% | x | 6% | -15%
COc1ccccc1C(=O)Nc1ccnn1C1CCN(CC2CC=CCC2)CC1 (stereo unspecified) | 19% | u | -1% | 1% | -6%
O=C(Nc1nnc([C@@H]2C[C@H](O)[C@@H](CO)O2)s1)Nc1ccccc1C(F)(F)F | x | x | 7%[18.4 µM] | x | x
CC1(C)CC(=NOC(=O)c2ccccc2)CC(C)(C)N1O | -16% | 213% | 31% | 3% | -3%
Cn1ccnc1COc1ccc(/C=N/O)cc1 | 10% | 2% | 1% | 1% | 2%
CCCN1C2CCCC1CC(NC(=O)c1ccccc1Br)C2 (stereo unspecified) | 13% | 37% | -20% | 2% | 4%
COc1ccc(C(=O)N(Cc2cccs2)C2CCS(=O)(=O)C2)cc1 (stereo unspecified) | -4% | u | 12% | 1% | -6%
Cn1c(=O)c2c(nc(N3CCc4ccccc4C3)n2Cc2ccccc2F)n(C)c1=O | 13µM* | -22% | 5% | -17% | -102%
COc1ccc(NS(=O)(=O)c2cc(NC(=O)CC(C)(C)C)ccc2N2CCCC2)cc1 | 10µM* | 13µM* | -6% | 1% | x
O=C1NC(c2cccc(OCc3ccccc3)c2)Nc2ccccc21 (stereo unspecified) | x | x | 15% | x | x
CCOc1ccc(NS(=O)(=O)c2ccc(C(=O)NCC(c3ccco3)N3CCCCC3)cc2)cc1 (stereo unspecified) | x | x | 4% | x | x
CCCNc1nc2ccccc2n2c(C)nnc12 | 8% | 9.3µM* | 2% | 0% | 6%
Nc1nc(SCC(=O)NCC2CCCO2)[nH]c(=O)c1NC(=O)c1ccco1 (stereo unspecified) | 16% | 50% | 3% | 1% | 15%
SMILES | Pf growth 48h | Pf growth 96h | RE007 growth inh | SARS PLP yeast | NS1 inh
COc1ccc(S(=O)(=O)N(C)C)cc1NC(=O)c1ccc(OCC(=O)N2CCOCC2)c(OC)c1 | -17% | -11% | -3% | -1% | x
COc1ccc(-c2[nH]ncc2CN2CCN(c3ccc(F)cc3)CC2)cc1 | 13% | u | 13% | 0% | 1%
C/C(=N\Nc1ccc(S(=O)(=O)N2CCCCC2)cn1)c1cccc(Br)c1 | 10µM* | u | 12% | -15% | x
OCCC1CN(C2CCC2)CCN1Cc1ccc(F)c(F)c1 (stereo unspecified) | -1% | 12µM* | -4% | u | 17%
CN(c1ccc(OCC(=O)N2CCN(C/C=C/c3ccccc3)CC2)cc1)S(=O)(=O)c1cccs1 | 9.3µM* | u | 14% | 0% | -4%
Cc1nc(NC(=O)c2ccccc2)sc1-c1csc(NCc2ccco2)n1 | 5.9µM* | u | -18% | -4% | u

High-throughput results deposited in PubChem by National Center for Advancing Translational Sciences (NCATS).
